Test results from the supplement of paper PMC8728848.
Many of the other results were omitted from the sample, so the strongest signals are more common in it than they were.

Assays:
Assay in all cases: glycan array binding signal (z-score within array); higher = stronger binding
Details in all cases: glycan notation: IUPAC condensed, linker removed
[1] = target: Fuc(a1-2)Gal(b1-3)GalNAc(b1-3)Gal
Outline: (§1)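 Glycan array data were curated from 3228 arrays in the Consortium for Functional Glycomics database and kept only where the protein sequence was available. Glycan names were converted to IUPAC-condensed notation, and columns mapping to the same glycan were averaged. The binding signal is a within-array Z-score, averaged across arrays of the same protein sequence at different concentrations or buffers and across linkers. Negative Z-scores can be read as non-binding.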

[2] = target: Fuc(a1-2)Gal(b1-3)GlcNAc(b1-2)Man(a1-3)[Fuc(a1-2)Gal(b1-3)GlcNAc(b1-2)Man(a1-6)]Man(b1-4)GlcNAc(b1-4)[Fuc(a1-6)]GlcNAc
Outline: as §1

[3] = target: Fuc(a1-2)Gal(b1-4)[Fuc(a1-3)]GlcNAc(b1-3)[Neu5Ac(a2-6)Gal(b1-4)GlcNAc(b1-6)]Gal(b1-4)Glc
Outline: as §1

[4] = target: Fuc(a1-2)Gal6S(b1-4)Glc6S
Outline: as §1

[5] = target: Fuc(a1-2)[Gal(a1-3)]Gal(b1-3)GlcNAc(b1-2)Man(a1-3)[Fuc(a1-2)[Gal(a1-3)]Gal(b1-3)GlcNAc(b1-2)Man(a1-6)]Man(b1-4)GlcNAc(b1-4)GlcNAc
Outline: as §1

[6] = target: Fuc(a1-2)[Gal(a1-3)]Gal(b1-3)GlcNAc(b1-2)Man(a1-3)[Fuc(a1-2)[Gal(a1-3)]Gal(b1-3)GlcNAc(b1-2)Man(a1-6)]Man(b1-4)GlcNAc(b1-4)[Fuc(a1-6)]GlcNAc
Outline: as §1

[7] = target: Fuc(a1-2)[Gal(a1-3)]Gal(b1-4)[Fuc(a1-3)]GlcNAc(b1-3)GalNAc
Outline: as §1

[8] = target: Fuc(a1-2)[GalNAc(a1-3)]Gal(b1-4)Glc
Outline: as §1

[9] = target: Fuc(a1-3)[Gal(b1-4)]GlcNAc
Outline: as §1

[10] = target: Fuc(a1-3)[GalNAc(b1-4)]GlcNAc6S
Outline: as §1

Fuc(b1-3)GlcNAc = target: Fuc(b1-3)GlcNAc
Outline: as §1

[11] = target: Gal(a1-3)Gal(b1-4)GlcNAc(b1-3)GalNAc
Outline: as §1

[12] = target: Gal(a1-3)Gal(b1-4)[Fuc(a1-3)]GlcNAc(b1-2)Man(a1-3)[Gal(a1-3)Gal(b1-4)[Fuc(a1-3)]GlcNAc(b1-2)Man(a1-6)]Man(b1-4)GlcNAc(b1-4)GlcNAc
Outline: as §1

[13] = target: Gal(a1-4)Gal(b1-3)GlcNAc(b1-2)Man(a1-3)[Gal(a1-4)Gal(b1-3)GlcNAc(b1-2)Man(a1-6)]Man(b1-4)GlcNAc(b1-4)GlcNAc
Outline: as §1

[14] = target: Gal(a1-4)Gal(b1-4)GlcNAc(b1-3)Gal(b1-4)Glc
Outline: as §1

Gal(b1-3)Gal(b1-4)GlcNAc = target: Gal(b1-3)Gal(b1-4)GlcNAc
Outline: as §1

Gal(b1-3)GalNAc(b1-3)Gal = target: Gal(b1-3)GalNAc(b1-3)Gal
Outline: as §1

[15] = target: Gal(b1-3)GalNAc(b1-4)Gal(b1-4)Glc
Outline: as §1

Gal(b1-3)GlcNAc(b1-2)Man = target: Gal(b1-3)GlcNAc(b1-2)Man
Outline: as §1

[16] = target: Gal(b1-3)GlcNAc(b1-3)Gal(b1-4)GlcNAc(b1-2)[Gal(b1-3)GlcNAc(b1-3)Gal(b1-4)GlcNAc(b1-6)]Man(a1-6)[Gal(b1-3)GlcNAc(b1-3)Gal(b1-4)GlcNAc(b1-2)Man(a1-3)]Man(b1-4)GlcNAc(b1-4)[Fuc(a1-6)]GlcNAc
Outline: as §1

[17] = target: Gal(b1-3)GlcNAc(b1-3)GalNAc
Outline: as §1

[18] = target: Gal(b1-3)[Neu5Ac(b2-6)]GalNAc
Outline: as §1

[19] = target: Gal(b1-4)GalNAc(b1-3)[Fuc(a1-2)]Gal(b1-4)GlcNAc
Outline: as §1

Gal(b1-4)Glc6S = target: Gal(b1-4)Glc6S
Outline: as §1

[20] = target: Gal(b1-4)GlcNAc(b1-2)[Gal(b1-4)GlcNAc(b1-4)]Man(a1-3)[Gal(b1-4)GlcNAc(b1-2)[Gal(b1-4)GlcNAc(b1-6)]Man(a1-6)]Man(b1-4)GlcNAc(b1-4)GlcNAc
Outline: as §1

[21] = target: Gal(b1-4)GlcNAc(b1-3)Gal(b1-4)GlcNAc(b1-2)Man(a1-3)[Gal(b1-4)GlcNAc(b1-3)Gal(b1-4)GlcNAc(b1-2)Man(a1-6)]Man(b1-4)GlcNAc(b1-4)[Fuc(a1-6)]GlcNAc
Outline: as §1

[22] = target: Gal(b1-4)GlcNAc(b1-3)Gal(b1-4)GlcNAc(b1-3)Gal(b1-4)GlcNAc(b1-3)Gal(b1-4)GlcNAc(b1-3)Gal(b1-4)GlcNAc(b1-2)[Gal(b1-4)GlcNAc(b1-3)Gal(b1-4)GlcNAc(b1-3)Gal(b1-4)GlcNAc(b1-3)Gal(b1-4)GlcNAc(b1-3)Gal(b1-4)GlcNAc(b1-6)]Man(a1-6)[Gal(b1-4)GlcNAc(b1-3)Gal(b1-4)GlcNAc(b1-3)Gal(b1-4)GlcNAc(b1-3)Gal(b1-4)GlcNAc(b1-3)Gal(b1-4)GlcNAc(b1-2)Man(a1-3)]Man(b1-4)GlcNAc(b1-4)[Fuc(a1-6)]GlcNAc
Outline: as §1

B1: FimA-N3 (Actinomyces oris) (protein)
chain: MHHHHHHSSGVDLGTENLYFQSNAGLQGAQFQLYKAKNAYANTCSNEKEGAPIAINGQTTLTTDAQGAIDIKGLFISDSIDGADRDNQVNAMERCYVLVETKAPAGYVLPAGNGAATPVKVKAGEETTDN
glycan array binding signal (z-score) [1]: 5.62
glycan array binding signal (z-score) [2]: -0.196
glycan array binding signal (z-score) [3]: -0.472
glycan array binding signal (z-score) [4]: 0.307
glycan array binding signal (z-score) [5]: -0.378
glycan array binding signal (z-score) [6]: -0.364
glycan array binding signal (z-score) [7]: 0.505
glycan array binding signal (z-score) [8]: -0.493
glycan array binding signal (z-score) [9]: -0.369
glycan array binding signal (z-score) [10]: 4.08
glycan array binding signal (z-score) (Fuc(b1-3)GlcNAc): -0.128
glycan array binding signal (z-score) [11]: 0.243
glycan array binding signal (z-score) [12]: -0.667
glycan array binding signal (z-score) [13]: -0.264
glycan array binding signal (z-score) [14]: -0.388
glycan array binding signal (z-score) (Gal(b1-3)Gal(b1-4)GlcNAc): 0.999
glycan array binding signal (z-score) (Gal(b1-3)GalNAc(b1-3)Gal): -0.367
glycan array binding signal (z-score) [15]: 3.23
glycan array binding signal (z-score) (Gal(b1-3)GlcNAc(b1-2)Man): -0.37
glycan array binding signal (z-score) [16]: 2.94
glycan array binding signal (z-score) [17]: -0.259
glycan array binding signal (z-score) [18]: -0.563
glycan array binding signal (z-score) [19]: -0.587
glycan array binding signal (z-score) (Gal(b1-4)Glc6S): -0.058
glycan array binding signal (z-score) [20]: -0.618
glycan array binding signal (z-score) [21]: -0.021
glycan array binding signal (z-score) [22]: 4.26
